# Results as given in PMC5540273 (PLoS ONE, 2017).
# What was measured:
# Details in all cases: concentration: 1 μM,replicates: in singlicate; n = 1
# [1] = tested on: TYK2(JH2domain-pseudokinase)
# TYRO3 = tested on: TYRO3
# ULK1 = tested on: ULK1
# ULK2 = tested on: ULK2
# ULK3 = tested on: ULK3
# VEGFR2 = tested on: T1, VEGFR2
# T1 construct: gene KDR
# VPS34 = tested on: T2, VPS34
# T2 construct: gene PIK3C3
# VRK2 = tested on: VRK2
# WEE1 = tested on: WEE1
# WEE2 = tested on: WEE2
# 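Note: KINOMEscan kinase panel screen.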
Structure (SMILES),%Inh [1] [%],%Inh (TYRO3) [%],%Inh (ULK1) [%],%Inh (ULK2) [%],%Inh (ULK3) [%],%Inh (VEGFR2) [%],%Inh (VPS34) [%],%Inh (VRK2) [%],%Inh (WEE1) [%],%Inh (WEE2) [%]
Cl.Cl.NC[C@H](CC1CCCCC1)NC(=O)c1cc(Br)c(-c2ccnc3[nH]ccc23)s1 [GSK1581427],5,0,28,0,10,7,0,0,3,10
Nc1nc(Nc2ccccc2)cc(-c2ccc3c(N)n[nH]c3c2)n1 [GSK2225749],45,0,92.8,62,16,5,3,0,0,0
Cl.Cl.Nc1nc(-c2ccc3c(N)n[nH]c3c2)cc(N2CCCC(NC(=O)c3ccccc3)C2)n1 (stereo not shown) [GSK2286775],38,0,11,2,36,9,0,0,18,0
CC(C)Nc1cc(-c2ccc3c(N)n[nH]c3c2)nc(N)n1 [GSK2221681],8,0,76,22,9,4,0,0,8,0
Cl.Cl.NC[C@H](Cc1ccc(C(F)(F)F)cc1)NC(=O)c1cc(Br)c(-c2ccnc3[nH]ccc23)s1 [GSK1487252],16,0,5,19,6,34,0,0,0,0
Cc1cc2cn[nH]c2cc1-c1cccc2c(N)c(C(N)=O)nnc12,65,15,28,30,50,13,19,21,12,29
CC(C)N1C(=O)Cc2cc(Nc3ncc(C(F)(F)F)c(NCc4cccc(S(C)(=O)=O)c4)n3)ccc21,29,0,60,54,59,74,55,39,38,7
Cc1ccc2c(-c3ccncc3)c(-c3ccc(F)cc3)nn2c1.Cl [GW461484],2,0,7,0,23,2,0,0,3,1
C=CC(=O)Nc1cc2c(Nc3ccc(F)c(Cl)c3)ncnc2cc1OCCCN1CCOCC1 [GW781483],21,29,0,17,14,0,6,0,0,20
O=C(NCCNc1ccnc(NCc2ccc(F)cc2)n1)c1cc2ccccc2s1 [GSK1379944],10,4,3,0,0,0,0,0,3,19
Cc1n[nH]c2ccc(-c3cc(OC[C@@H](N)Cc4ccccc4)cnc3-c3ccoc3)cc12.O=C(O)C(F)(F)F.O=C(O)C(F)(F)F [GSK507358],19,0,0,8,22,0,0,33,35,15
Cc1cc(C(=O)Nc2ccc(Oc3ccc4nc(NC(=O)C5CC5)cn4n3)cc2)nn1-c1ccccc1,0,37,0,0,0,–,0,0,15,7
NC(=O)c1cc(-c2ccccc2)cc2c(C3CCNCC3)c[nH]c12 [GSK301362],99.7,1,23,29,18,0,0,0,14,11
Cl.Oc1cc(-c2nc(-c3ccccc3)[nH]c2-c2ccncc2)ccc1Cl [SB-386023],0,58,7,25,25,20,14,0,0,11
CN(C)CCOc1ccc(-c2cc(-c3c[nH]nc3-c3ccccn3)ccn2)cc1 [GW835314],21,8,0,31,4,6,0,0,0,11
O=C(NCCCN1CCOC1=O)c1cnc(NCc2cc(Cl)ccc2Cl)nc1NC1CCCC1,0,46,0,0,0,0,0,7,0,0
CCN(CC)CCOc1ccc(Nc2ncc3cc(-c4c(Cl)cccc4Cl)c(=O)n(C)c3n2)cc1 [SB-601273],25,100,92.4,95.2,59,97.6,44,46,99.9,99.7
CNC(=O)c1ccccc1Sc1ccc2c(/C=C/c3ccccn3)n[nH]c2c1,0,0,20,58,–,99.9,3,0,0,–
COc1ccc(C[C@@H](CN)NC(=O)c2cc(Br)c(-c3ccnc4[nH]ccc34)s2)cc1.Cl.Cl [GSK1389063],23,0,40,16,12,58,35,47,0,18
CCN(CC)CCCCNc1ncc2cc(-c3c(Cl)cccc3Cl)c(NC(=O)NC(C)(C)C)nc2n1,0,8,0,29,0,90.4,12,0,3,3
C[C@@H]1CCN(C(=O)CC#N)C[C@@H]1N(C)c1ncnc2[nH]ccc12,–,0,0,0,0,0,0,0,0,2
Cc1ccc(-n2nc(C(C)(C)C)cc2NC(=O)Nc2ccc(OCCN3CCOCC3)c3ccccc23)cc1 [GW839464],0,37,0,0,0,37,21,0,0,14
CN(C)CC(O)COc1ccc(Nc2nccc(-c3cnn4nc(N5CCOCC5)ccc34)n2)cc1 (stereo not shown) [GW767488],97.3,10,98.8,96.3,61,20,95.4,0,8,0
C[C@H]1Oc2cc(cnc2N)-c2c(nn(C)c2C#N)CN(C)C(=O)c2ccc(F)cc21,0,5,0,0,0,3,0,42,0,16
CCn1c(-c2nonc2N)nc2c(C#CC(C)(C)O)nc(OCCN)cc21.Cl.Cl [GSK902056],9,0,33,0,13,0,0,0,6,15
Cc1occc1-c1nc(N)c(OC[C@@H](N)Cc2c[nH]c3ccccc23)cc1-c1cc2c(C)n[nH]c2cn1 [GSK1660450],0,0,33,22,11,0,18,90.1,0,15
C[C@@H](Oc1cc(-c2cnn(C3CCNCC3)c2)cnc1N)c1c(Cl)ccc(F)c1Cl,43,–,67,53,32,22,0,11,0,0
